About 79,000 compounds went through this panel and 15% of them were active in at least one assay; those are over-represented in the sample as a whole. Values without a mark were called inactive. The source made the active and inactive calls. No stated cut-off is given here; in the data, active means growth inhibition above about 70%; inactive means the rest.
How the values were obtained:
[1] = NCI Yeast Anticancer Drug Screen. Data for the wt1 strain (AID 149);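 further: 0% = growth of vehicle-treated wt1 cultures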; details: S. cerevisiae wt1 strain (SPY 50644) growth inhibition, active compounds read high
How it was run: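 Readout: yeast growth inhibition, normalised to vehicle controls, in the wt1 strain exposed to test compounds.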

[2] = NCI Yeast Anticancer Drug Screen. Data for the rad50EPP+ strain (AID 151);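 further: 0% = growth of vehicle-treated control cultures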; details: S. cerevisiae rad50 mutant strain, active compounds read high
How it was run: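 Compounds were applied to the rad50EPP+ yeast strain, which bears a defined DNA repair alteration, and growth inhibition was determined relative to vehicle-treated cultures.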

[3] = NCI Yeast Anticancer Drug Screen. Data for the mgt1 strain (AID 153); details: S. cerevisiae mgt1 mutant growth inhibition, active compounds read high
How it was run: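 Strain: mgt1 yeast, one of a set carrying defined DNA damage repair or cell cycle control alterations. Compound-treated growth compared with vehicle.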

[4] = NCI Yeast Anticancer Drug Screen. Data for the rad50 strain (AID 155);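 further: 0% = growth of vehicle-only cultures of the same strain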; details: S. cerevisiae rad50 strain growth inhibition, active compounds read high
How it was run: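 Compounds were tested on a yeast strain with an engineered DNA damage repair alteration; the reported value is growth inhibition normalised to vehicle treatment.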

[5] = NCI Yeast Anticancer Drug Screen. Data for the mec2-1 strain (AID 157); details: S. cerevisiae mec2-1 strain, active compounds read high
How it was run: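 Strain: mec2-1 (DNA repair/cell cycle alteration). Compound exposure, then growth measured; inhibition expressed relative to vehicle.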

[6] = NCI Yeast Anticancer Drug Screen. Data for the rad14 strain (AID 159);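 further: 0% = growth of vehicle-treated control cultures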; details: S. cerevisiae rad14 strain growth inhibition, active compounds read high
How it was run: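 Compound-treated yeast with a defined DNA-repair lesion; growth inhibition normalised to vehicle-treated cultures.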

[7] = NCI Yeast Anticancer Drug Screen. Data for the sgs1 mgt1 strain (AID 161);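 further: 0% = growth of cultures given vehicle only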; details: S. cerevisiae sgs1 mgt1 strain, active compounds read high
How it was run: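 Genetically altered yeast, compound exposure, growth inhibition relative to vehicle.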

[8] = NCI Yeast Anticancer Drug Screen. Data for the CLN2oe strain (AID 163);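 further: 0% = growth of vehicle-only control cultures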; details: S. cerevisiae CLN2oe strain, active compounds read high
How it was run: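 Growth of a genetically modified yeast strain is measured after compound exposure and compared with cultures given vehicle alone.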

[9] = NCI Yeast Anticancer Drug Screen. Data for the cln2 rad14 strain (AID 165);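 further: 0% = growth equal to vehicle treated cultures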; details: S. cerevisiae cln2 rad14 strain, active compounds read high
How it was run: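 Compounds are applied to the cln2 rad14 yeast strain, and growth is then compared with that of vehicle-treated cultures to give inhibition.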

[10] = NCI Yeast Anticancer Drug Screen. Data for the bub3 strain (AID 167); details: S. cerevisiae bub3 mutant strain, active compounds read high
How it was run: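 Growth of a checkpoint-deficient yeast mutant is measured after compound exposure. Values represent inhibition relative to vehicle.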

[11] = NCI Yeast Anticancer Drug Screen. Data for the wt2 strain (AID 169);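 further: 0% = growth of vehicle-treated yeast cultures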; details: S. cerevisiae wt2 strain growth inhibition, active compounds read high
How it was run: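 This strain belongs to a panel of yeast strains with defined genetic alterations in DNA damage repair or cell cycle control. Compounds are applied, and growth inhibition is measured against vehicle-treated cultures.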

[12] = NCI Yeast Anticancer Drug Screen. Data for the mlh1 strain (AID 171);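 further: 0% = growth of vehicle-treated control cultures of the same strain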; details: S. cerevisiae mlh1 strain growth inhibition, active compounds read high
How it was run: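 Growth of the mutant yeast strain after compound exposure, expressed as inhibition relative to vehicle-only controls.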

[13] = NCI Yeast Anticancer Drug Screen. Data for the sgs1 strain (AID 173);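 further: 0% = growth of vehicle-only control cultures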; details: S. cerevisiae sgs1 mutant, active compounds read high
How it was run: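 Growth of a yeast strain bearing a defined genetic alteration is measured after compound treatment. Inhibition is expressed relative to vehicle-only controls.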

[14] = NCI Yeast Anticancer Drug Screen. Data for the mlh1 rad18 strain (AID 175); details: S. cerevisiae mlh1 rad18 strain growth inhibition, active compounds read high
How it was run: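 Read-out is yeast growth inhibition, calculated against vehicle-only controls. The compound was applied to a strain engineered with DNA damage repair alterations.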

[15] = NCI Yeast Anticancer Drug Screen. Data for the rad18 strain (AID 177); details: S. cerevisiae rad18 mutant growth inhibition, active compounds read high
How it was run: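 Growth of the mutant yeast strain after compound exposure, normalised to vehicle-only cultures.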

[16] = at 5.0 µM (retest, dose inferred, filed as 0.5)
[17] = at 50.0 µM (retest, dose inferred, filed as 5.0)

Structure (SMILES): CCC(C)/C(C)=N/NC(N)=O (stereo not drawn)
- growth inhibition ([1]; at 1.2 µM): 0%
- growth inhibition ([1]; at 3.7 µM): 2%
- growth inhibition ([1]; at 11.0 µM): 3%
- growth inhibition ([1]; at 33.0 µM): 3%
- growth inhibition ([1]; at 100.0 µM): 1%
- growth inhibition ([2]; at 1.2 µM): -5%
- growth inhibition ([2]; at 3.7 µM): -1%
- growth inhibition ([2]; at 11.0 µM): -3%
- growth inhibition ([2]; at 33.0 µM): -9%
- growth inhibition ([2]; at 100.0 µM): -14%
- growth inhibition ([3]; at 1.2 µM): 0%
- growth inhibition ([3]; at 3.7 µM): -2%
- growth inhibition ([3]; at 11.0 µM): 1%
- growth inhibition ([3]; at 33.0 µM): 14%
- growth inhibition ([3]; at 100.0 µM): 1%
- growth inhibition ([4]; at 1.2 µM): 2%
- growth inhibition ([4]; at 3.7 µM): 0%
- growth inhibition [4, 16]: -7%
- growth inhibition ([4]; at 11.0 µM): 0%
- growth inhibition ([4]; at 33.0 µM): 0%
- growth inhibition [4, 17]: 30%
- growth inhibition ([4]; at 50.0 µM): 58.2%
- growth inhibition ([4]; at 100.0 µM): 0%
- growth inhibition ([5]; at 1.2 µM): -1%
- growth inhibition ([5]; at 3.7 µM): 2%
- growth inhibition [5, 16]: -3%
- growth inhibition ([5]; at 11.0 µM): -1%
- growth inhibition ([5]; at 33.0 µM): -3%
- growth inhibition [5, 17]: -2%
- growth inhibition ([5]; at 50.0 µM): 18.1%
- growth inhibition ([5]; at 100.0 µM): 1%
- growth inhibition ([6]; at 1.2 µM): -2%
- growth inhibition ([6]; at 3.7 µM): 0%
- growth inhibition ([6]; at 11.0 µM): 1%
- growth inhibition ([6]; at 33.0 µM): 0%
- growth inhibition ([6]; at 100.0 µM): 0%
- growth inhibition [7, 16]: 5%
- growth inhibition [7, 17]: 48%
- growth inhibition ([7]; at 50.0 µM): 36.9%
- growth inhibition ([8]; at 1.2 µM): -7%
- growth inhibition ([8]; at 3.7 µM): 0%
- growth inhibition ([8]; at 11.0 µM): 0%
- growth inhibition ([8]; at 33.0 µM): -6%
- growth inhibition ([8]; at 100.0 µM): -5%
- growth inhibition [9, 16]: 5%
- growth inhibition [9, 17]: 12%
- growth inhibition ([9]; at 50.0 µM): 22.5%
- growth inhibition ([10]; at 1.2 µM): -2%
- growth inhibition ([10]; at 3.7 µM): -2%
- growth inhibition [10, 16]: 8%
- growth inhibition ([10]; at 11.0 µM): 0%
- growth inhibition ([10]; at 33.0 µM): -3%
- growth inhibition [10, 17]: 43%
- growth inhibition ([10]; at 50.0 µM): 25%
- growth inhibition ([10]; at 100.0 µM): -10%
- growth inhibition ([11]; at 1.2 µM): 1%
- growth inhibition ([11]; at 3.7 µM): 2%
- growth inhibition ([11]; at 11.0 µM): 3%
- growth inhibition ([11]; at 33.0 µM): 4%
- growth inhibition ([11]; at 100.0 µM): 2%
- growth inhibition ([12]; at 1.2 µM): 1%
- growth inhibition ([12]; at 3.7 µM): 1%
- growth inhibition ([12]; at 11.0 µM): 2%
- growth inhibition ([12]; at 33.0 µM): 1%
- growth inhibition ([12]; at 100.0 µM): 0%
- growth inhibition ([13]; at 1.2 µM): 0%
- growth inhibition ([13]; at 3.7 µM): 4%
- growth inhibition ([13]; at 11.0 µM): 3%
- growth inhibition ([13]; at 33.0 µM): 3%
- growth inhibition ([13]; at 100.0 µM): 2%
- growth inhibition [14, 16]: 1%
- growth inhibition [14, 17]: 76% (active)
- growth inhibition ([14]; at 50.0 µM): 68%
- growth inhibition ([15]; at 1.2 µM): 1%
- growth inhibition ([15]; at 3.7 µM): 0%
- growth inhibition ([15]; at 11.0 µM): -7%
- growth inhibition ([15]; at 33.0 µM): 3%
- growth inhibition ([15]; at 100.0 µM): 5%

From PubChem BioAssay (NCI)
